The entries come from a sample that favours hits as a whole.
Sfp inh: blocks B. subtilis Sfp PPTase activity; Q9F4F7; Biochemical Sfp PPTase activity, qHTS; Potency, µM, inactives show largest response in the series, negative = inhibition, most hits filed as inhibitors; 310,000 compounds, 3.5% hits; AID 1490;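 further: the enzyme is Sfp with the accession as filed and its product quenches rhodamine fluorescence; 0% = enzyme reaction without inhibitor and -100% = no enzyme wells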
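Step 1, compound plus 15 nM Sfp-PPTase, 15 min, room temperature. Step 2, add rhodamine-CoA (5 uM) and BHQ-2-YbbR (12.5 uM). Step 3, read 525/598 nm fluorescence at 0 and 30 min.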
VDR inh: vitamin D3 receptor (human) inhibition | P11473 | VDR-SRC2-3 peptide fluorescence polarization, 2 h | Potency, µM, without a hit: max response, negative = inhibition, usual class: inhibitors | 400,000 compounds, 0.93% hits | AID 504847; further: on the % scale 0 is the no-effect control and ±100 the full control effect
Target sequence (P11473 whole entry, looked up): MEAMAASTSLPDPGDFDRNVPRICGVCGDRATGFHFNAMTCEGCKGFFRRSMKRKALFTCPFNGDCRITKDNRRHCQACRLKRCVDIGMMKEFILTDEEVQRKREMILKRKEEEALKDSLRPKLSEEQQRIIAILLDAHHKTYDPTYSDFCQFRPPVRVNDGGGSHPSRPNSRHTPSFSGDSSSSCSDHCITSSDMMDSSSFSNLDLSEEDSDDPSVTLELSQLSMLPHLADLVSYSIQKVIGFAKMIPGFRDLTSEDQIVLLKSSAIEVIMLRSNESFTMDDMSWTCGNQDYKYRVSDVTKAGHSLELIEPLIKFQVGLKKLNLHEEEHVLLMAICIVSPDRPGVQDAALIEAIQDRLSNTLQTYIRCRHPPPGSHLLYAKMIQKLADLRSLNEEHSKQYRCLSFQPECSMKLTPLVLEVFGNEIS
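Two reagent solutions held at 4 deg C in the dark were dispensed, compounds pinned at 23 nl, and the mixture incubated 2 h at room temperature. Read-out: fluorescence polarization of VDR–SRC2-3 peptide binding.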
G9a inh: blocks human histone lysine methyltransferase G9a | Q96KQ7 | G9a H3K9 monomethylation, AlphaScreen, 2 h | Potency, µM (top dose mostly 102 µM), inactives show at the top dose activity, negative = inhibition, usual class: inhibitors | 350,000 compounds, 8.8% hits; further: on the % scale 0 is the no-effect control and ±100 the full control effect; nearly all actives have a fitted effect of over 75% in size
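Readings reflect AlphaScreen signal from monomethyl-H3K9 antibody detection. HMT at 20 nM; substrate b-H3K9 500 nM; cofactor SAM 20 uM; 2 h RT reaction; compounds tested as titrations in qHTS with 15 min preincubation.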
ALOX12 inh: blocks human arachidonate 12S-lipoxygenase. purified 12hLO, xylenol orange hydroperoxide absorbance. Potency, µM (titrated, usually from 108 µM), without a hit: top-dose activity change, negative = inhibition, usual class: inhibitors. P18054. 580,000 compounds, 1.1% hits; further: on the % scale 0 is the no-effect control and ±100 the full control effect
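Hydroperoxide product was detected by ferrous iron/xylenol orange as the 573 to 405 nm absorbance ratio. Arachidonic acid at 40 uM (final) was turned over for 30 min at room temperature by 150 nM human 12hLO, pH 7.0 Hepes buffer, after 15 min compound preincubation.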
GRP78 ERSR act: inducers of ER stress response in human glioma cells | 420,000 compounds, 0.02% hits | Potency, µM, inactives show at the top dose activation, hits mostly activators | U87-MG GRP78 promoter luciferase reporter, 16 h; further: series mostly up to about 76 µM; % of control where 0% means no effect; nearly all actives have a fitted effect of over 35% in size
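Stably transfected U87-MG glioma cells carrying a GRP78-based luciferase sensor; 16 h compound incubation. Luminescence end-point read 10 min after Bright-Glo addition at room temperature.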
* hit, by the source's call; ? = inconclusive; . = not tested or not shown; ! = not confirmed by another sample; [ ] = dose if it differs, or a comment. The call rests on the fitted dose curve; in most records, active means well fitted curve in the direction sought with a large enough effect; inconclusive means small, poorly fitted or top-dose-only effect, or another doubt; inactive means no such curve, though single readings can be large; an effect the other way counts as inactive or inconclusive. Potency means the concentration at half of the fitted maximal effect.

SMILES	Sfp inh	VDR inh	G9a inh	ALOX12 inh	GRP78 ERSR act
CC1(C)Cc2c(c(-c3ccco3)nc3sc4c(NCCCO)ncnc4c23)CO1	7.9µM*	-21%	.	?	-1%
Cc1ccc(C(=O)O/N=C(\N)c2ccc(C(F)(F)F)cn2)cc1	-2%	17%	0%	1%	-2%
COc1ccc(C(=O)/C=C/C(=O)N(CC(=O)NCCC(C)C)Cc2cccs2)c(O)c1	3.5µM*	-10%	-30%	?	9%
CCC(C(=O)Nc1nnc(CC2CCCC2)s1)c1ccccc1 (configuration not stated)	.	.	.	79%	.
CCCC(=O)NC1=C(Cl)C(=O)c2ccccc2C1=O	.	7.9µM*	.	?	-14%
Cc1cc(C=C2C(=O)c3ccccc3C2=O)c(C)n1C	-6%	-19%	40µM*	-1%	8%
OCCN1CCN(C(=S)c2ccc(Cl)c(Cl)c2)CC1	3.2µM*	22µM*	2µM*	-51%	-2%
O=C(CC1C(=O)CCCC1=O)c1ccccc1	?	6%	45µM*	-24%	-2%
Cc1ccc(C(=O)/C=C/c2ccc(-c3ccc(C)cc3)o2)cc1	8.9µM*	-13%	?	?	0%
CSc1nnc(N2C(=O)C(O)=C(C(=O)c3ccc(C)o3)C2c2ccc(C)cc2)s1 (configuration not stated)	16µM*	-4%	-3%[0.501 µM]	?	-1%
COc1cc(C2NC(=S)NC(c3ccccc3)=C2C(C)=O)cc(Cl)c1OCC(=O)O (configuration not stated)	89µM*	0%	.	?	-3%
COc1ccc(CN(C)C(=O)c2n[nH]c(=O)c3ccccc23)cc1F	.	.	.	7%	.
Cc1ccc(NC(=S)NC(=O)C2CCCCC2)c(Br)c1	.	18%	.	32µM*	4%
Cc1ccsc1/C=C(\C#N)c1nc(-c2ccc3ccccc3c2)cs1	.	.	.	14%	.
COc1cc(C(c2c(C)[nH][nH]c2=O)c2c(C)[nH][nH]c2=O)cc(Cl)c1O	7%	-25%	45µM*	?	-5%
COc1ccc2[nH]c(=O)c(CN(Cc3ccccc3)Cc3nnnn3CC3CCCO3)cc2c1 (configuration not stated)	-2%	16%	2%[59 µM]	7%	-1%
Cc1nc(-c2ccccc2)sc1C(=O)N1CCCC(C(=O)O)C1 (configuration not stated)	.	.	.	-14%	.
COc1cc(/C=C2\COC/C(=C\c3cc(OC)c(OC)c(OC)c3)C2=O)cc(OC)c1OC	?	?	?	141%	-15%
CN(C)CCCNC(=O)CNc1nc(Cl)nc2nc[nH]c12	.	.	.	4%	.
O=C(Nc1ccc(S(=O)(=O)N2CCCC2)cc1)c1cncc(Br)c1	.	-3%	-2%[59 µM]	-16%	-6%
Cc1nn(CC(=O)O)c2nc(-c3cnn(C)c3C)cc(C(F)F)c12	.	.	.	12%	.
O=C(O)c1cccc(CN2CC(CNc3ccccc3)C3(C2)CN(c2ccccc2)C3)c1 (configuration not stated)	.	.	.	13%[176 µM]	.
O=C(CN1CCN(c2ccc([N+](=O)[O-])c3cnccc23)CC1)Nc1ccc(OC(F)(F)F)cc1	.	.	.	14%	.
OCCCn1c(-c2ccccc2)csc1=Nc1ccccc1	8%	-5%	22µM*	-22%	1%
COc1ccc(C(=O)/C(=C/c2ccccn2)c2nc3ccccc3o2)cc1	.	.	.	1%	.
N#Cc1ccc(/C=C/C(=O)c2ccc3c(c2)CCO3)cc1	.	.	.	-18%	.
CC1=C([N+](=O)[O-])C(c2ccc(O)c(O)c2)NC(=O)N1 (configuration not stated)	?	1%	10µM*	28µM*	-7%
CCC(CO)N=CC1=C(O)CC(C)(C)CC1=O (configuration not stated)	8%	2%	71µM*	0%	2%
Cc1ccc(-n2c([S-])c(C(=O)Nc3ccc(OC(F)F)cc3)[n+]3ccc(C(=O)NCCO)cc23)cc1C	?	-21%	10µM*	?	1%
